Experimental data as given in PubChem BioAssay (NCI).
The panel holds about 79,000 compounds, 15% with a hit somewhere; the sample as a whole holds those more often. Activity calls are given as the source filed them. Cut-off read from the data, not from the text of the source: active = growth inhibition above about 70%; inactive = the rest.

Legend:
[1] = NCI Yeast Anticancer Drug Screen. Data for the wt2 strain (AID 169);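 note: 0% = growth of vehicle-treated yeast cultures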; settings: S. cerevisiae wt2 strain growth inhibition, active compounds read high
In short: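 Inhibition of yeast growth was determined after compound treatment, normalised to controls receiving only vehicle.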

[2] = NCI Yeast Anticancer Drug Screen. Data for the mlh1 strain (AID 171);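 note: 0% = growth of vehicle-treated control cultures of the same strain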; settings: S. cerevisiae mlh1 strain growth inhibition, active compounds read high
In short: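 Vehicle-normalised growth inhibition of a repair- or checkpoint-altered yeast strain following compound treatment.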

[3] = NCI Yeast Anticancer Drug Screen. Data for the sgs1 strain (AID 173);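 note: 0% = growth of vehicle-only control cultures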; settings: S. cerevisiae sgs1 mutant, active compounds read high
In short: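 Screen format: yeast with repair or checkpoint alterations, compound exposure, growth read relative to vehicle.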

[4] = NCI Yeast Anticancer Drug Screen. Data for the mlh1 rad18 strain (AID 175); settings: S. cerevisiae mlh1 rad18 strain growth inhibition, active compounds read high
In short: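 Vehicle-treated cultures served as the reference for growth inhibition in a yeast strain carrying DNA damage repair alterations exposed to each compound.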

[5] = NCI Yeast Anticancer Drug Screen. Data for the rad18 strain (AID 177); settings: S. cerevisiae rad18 mutant growth inhibition, active compounds read high
In short: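 Test articles were incubated with altered yeast defective in DNA damage repair. Results are given as inhibition of growth versus vehicle.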

[6] = NCI Yeast Anticancer Drug Screen. Data for the rad52 strain (AID 147);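 note: 0% = growth of vehicle-treated control cultures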; settings: S. cerevisiae rad52 mutant growth inhibition, active compounds read high
In short: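 Vehicle-treated cultures served as the reference for growth inhibition of compound-exposed yeast bearing a DNA repair mutation.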

[7] = NCI Yeast Anticancer Drug Screen. Data for the wt1 strain (AID 149);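 note: 0% = growth of vehicle-treated wt1 cultures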; settings: S. cerevisiae wt1 strain (SPY 50644) growth inhibition, active compounds read high
In short: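 Growth inhibition read against vehicle controls after compound exposure of the wt1 yeast strain.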

[8] = NCI Yeast Anticancer Drug Screen. Data for the rad50EPP+ strain (AID 151);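 note: 0% = growth of vehicle-treated control cultures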; settings: S. cerevisiae rad50 mutant strain, active compounds read high
In short: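 In this screen, rad50EPP+ yeast were exposed to compounds. Growth inhibition was scored against vehicle-treated controls.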

[9] = NCI Yeast Anticancer Drug Screen. Data for the mgt1 strain (AID 153); settings: S. cerevisiae mgt1 mutant growth inhibition, active compounds read high
In short: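 mgt1 strain exposed; growth vs vehicle control recorded as inhibition.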

[10] = NCI Yeast Anticancer Drug Screen. Data for the rad50 strain (AID 155);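 note: 0% = growth of vehicle-only cultures of the same strain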; settings: S. cerevisiae rad50 strain growth inhibition, active compounds read high
In short: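 Readout: growth inhibition relative to vehicle-treated cultures. Compound exposure was carried out in a genetically defined yeast strain deficient in DNA damage repair.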

[11] = NCI Yeast Anticancer Drug Screen. Data for the mec2-1 strain (AID 157); settings: S. cerevisiae mec2-1 strain, active compounds read high
In short: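 Vehicle-treated cultures served as reference for growth inhibition of compound-exposed mec2-1 yeast.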

[12] = NCI Yeast Anticancer Drug Screen. Data for the rad14 strain (AID 159);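 note: 0% = growth of vehicle-treated control cultures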; settings: S. cerevisiae rad14 strain growth inhibition, active compounds read high
In short: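 Growth inhibition vs vehicle controls; genetically altered yeast strain (DNA damage repair defect) treated with test compounds.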

[13] = NCI Yeast Anticancer Drug Screen. Data for the sgs1 mgt1 strain (AID 161);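 note: 0% = growth of cultures given vehicle only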; settings: S. cerevisiae sgs1 mgt1 strain, active compounds read high
In short: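 Test agents were incubated with a DNA-repair-mutant yeast strain. Growth was then read and compared against vehicle-treated controls.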

[14] = NCI Yeast Anticancer Drug Screen. Data for the CLN2oe strain (AID 163);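 note: 0% = growth of vehicle-only control cultures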; settings: S. cerevisiae CLN2oe strain, active compounds read high
In short: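 Inhibition relative to vehicle-treated yeast is reported. Cells: strain with genetic alteration in cell-cycle control, grown with compound.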

[15] = NCI Yeast Anticancer Drug Screen. Data for the cln2 rad14 strain (AID 165);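 note: 0% = growth equal to vehicle treated cultures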; settings: S. cerevisiae cln2 rad14 strain, active compounds read high
In short: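 Each compound was tested on cln2 rad14 yeast. Inhibition of growth was calculated against vehicle-exposed controls.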

[16] = NCI Yeast Anticancer Drug Screen. Data for the bub3 strain (AID 167); settings: S. cerevisiae bub3 mutant strain, active compounds read high
In short: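 Readout: yeast growth inhibition, expressed relative to vehicle-only wells. The test organism is a mutant strain from a panel with lesions in DNA repair or checkpoint genes.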

[17] = at 5.0 µM (retest, dose inferred, filed as 0.5)
[18] = at 50.0 µM (retest, dose inferred, filed as 5.0)

Measured: growth inhibition

Nc1ncc(-c2ccc(Br)cc2)s1
inactive: [1]; at 1.2 µM 8% | [1]; at 3.7 µM 8% | [1]; at 11.0 µM 8% | [2]; at 1.2 µM -9% | [2]; at 3.7 µM -14% | [2]; at 11.0 µM -1% | [3]; at 1.2 µM 19% | [3]; at 3.7 µM 26% | [3]; at 11.0 µM 34% | [4]; [17] 39% | [4]; [18] 55% | [5]; at 1.2 µM -29% | [5]; at 3.7 µM -30% | [5]; at 11.0 µM -16%
active: [1]; at 33.0 µM 93% | [1]; at 100.0 µM 98% | [2]; at 33.0 µM 94% | [2]; at 100.0 µM 97% | [3]; at 33.0 µM 92% | [3]; at 100.0 µM 97% | [4]; at 50.0 µM 89.9% | [5]; at 33.0 µM 91% | [5]; at 100.0 µM 97%

O=C(O)c1cc2ccc(Cl)cc2c(O)c1C1=CCCCC1
inactive: [6]; at 1.2 µM 6% | [6]; at 3.7 µM 8% | [6]; at 11.0 µM 26% | [6]; at 33.0 µM 46% | [7]; at 1.2 µM -10% | [7]; at 3.7 µM 2% | [7]; at 11.0 µM 6% | [7]; at 33.0 µM 28% | [8]; at 1.2 µM 8% | [8]; at 3.7 µM 8% | [8]; at 11.0 µM 13% | [8]; at 33.0 µM 13% | [8]; at 100.0 µM 33% | [9]; at 1.2 µM 7% | [9]; at 3.7 µM -15% | [9]; at 11.0 µM 1% | [9]; at 33.0 µM 42% | [10]; at 1.2 µM -7% | [10]; at 3.7 µM -5% | [10]; [17] 33% | [10]; at 11.0 µM 11% | [10]; at 33.0 µM 36% | [10]; [18] 58% | [11]; at 1.2 µM 22% | [11]; at 3.7 µM 18% | [11]; [17] -1% | [11]; at 11.0 µM 22% | [11]; at 33.0 µM 40% | [11]; [18] 58% | [11]; at 50.0 µM 69.1% | [11]; at 100.0 µM 69% | [12]; at 1.2 µM -6% | [12]; at 3.7 µM -10% | [12]; at 11.0 µM 9% | [12]; at 33.0 µM 30% | [13]; [17] 0% | [14]; at 1.2 µM 17% | [14]; at 3.7 µM -2% | [14]; at 11.0 µM 4% | [14]; at 33.0 µM 40% | [15]; [17] 12% | [15]; [18] 63% | [15]; at 50.0 µM 56.9% | [16]; at 1.2 µM 14% | [16]; at 3.7 µM -8% | [16]; [17] 26% | [16]; at 11.0 µM -5% | [16]; at 33.0 µM 32% | [16]; [18] 64% | [16]; at 50.0 µM 60.4% | [1]; at 1.2 µM 5% | [1]; at 3.7 µM 5% | [1]; at 11.0 µM 23% | [1]; at 33.0 µM 52% | [2]; at 1.2 µM 26% | [2]; at 3.7 µM 24% | [2]; at 11.0 µM 41% | [2]; at 33.0 µM 68% | [3]; at 1.2 µM 23% | [3]; at 3.7 µM 23% | [3]; at 11.0 µM 39% | [3]; at 33.0 µM 65% | [4]; [17] -7% | [4]; at 50.0 µM 62.4% | [5]; at 1.2 µM 22% | [5]; at 3.7 µM 21% | [5]; at 11.0 µM 25% | [5]; at 33.0 µM 52%
active: [6]; at 100.0 µM 78% | [7]; at 100.0 µM 73% | [9]; at 100.0 µM 84% | [10]; at 50.0 µM 74.3% | [10]; at 100.0 µM 76% | [12]; at 100.0 µM 75% | [13]; [18] 76% | [13]; at 50.0 µM 79.8% | [14]; at 100.0 µM 71% | [16]; at 100.0 µM 78% | [1]; at 100.0 µM 87% | [2]; at 100.0 µM 87% | [3]; at 100.0 µM 88% | [4]; [18] 74% | [5]; at 100.0 µM 81%

COc1ccc(C(=O)c2ccccc2C(=O)c2ccccc2OC)cc1
active: [16]; [18] 79%
inactive: [6]; at 1.2 µM -1% | [6]; at 3.7 µM -2% | [6]; at 11.0 µM 1% | [6]; at 33.0 µM 6% | [6]; at 100.0 µM 14% | [7]; at 1.2 µM -2% | [7]; at 3.7 µM 1% | [7]; at 11.0 µM -6% | [7]; at 33.0 µM -7% | [7]; at 100.0 µM -4% | [8]; at 1.2 µM 5% | [8]; at 3.7 µM 9% | [8]; at 11.0 µM 11% | [8]; at 33.0 µM 15% | [8]; at 100.0 µM 13% | [9]; at 1.2 µM -1% | [9]; at 3.7 µM -1% | [9]; at 11.0 µM -2% | [9]; at 33.0 µM -1% | [9]; at 100.0 µM 7% | [10]; at 1.2 µM -1% | [10]; at 3.7 µM 1% | [10]; [17] 7% | [10]; at 11.0 µM -1% | [10]; at 33.0 µM 4% | [10]; [18] 46% | [10]; at 50.0 µM 12.8% | [10]; at 100.0 µM 10% | [11]; at 1.2 µM -2% | [11]; at 3.7 µM 1% | [11]; [17] -10% | [11]; at 11.0 µM 1% | [11]; at 33.0 µM 7% | [11]; [18] 16% | [11]; at 50.0 µM 10.1% | [11]; at 100.0 µM 11% | [12]; at 1.2 µM -3% | [12]; at 3.7 µM -5% | [12]; at 11.0 µM -5% | [12]; at 33.0 µM -1% | [12]; at 100.0 µM 8% | [13]; [17] 17% | [13]; [18] 55% | [13]; at 50.0 µM 15.4% | [14]; at 1.2 µM 2% | [14]; at 3.7 µM -15% | [14]; at 11.0 µM 0% | [14]; at 33.0 µM 7% | [14]; at 100.0 µM 24% | [15]; [17] 9% | [15]; [18] 35% | [15]; at 50.0 µM 13.7% | [16]; at 1.2 µM -1% | [16]; at 3.7 µM 3% | [16]; [17] 16% | [16]; at 11.0 µM 7% | [16]; at 33.0 µM 27% | [16]; at 50.0 µM 39.5% | [16]; at 100.0 µM 43% | [1]; at 1.2 µM -1% | [1]; at 3.7 µM -2% | [1]; at 11.0 µM -5% | [1]; at 33.0 µM -2% | [1]; at 100.0 µM 1% | [2]; at 1.2 µM 1% | [2]; at 3.7 µM -2% | [2]; at 11.0 µM -1% | [2]; at 33.0 µM 4% | [2]; at 100.0 µM 15% | [3]; at 1.2 µM -1% | [3]; at 3.7 µM -2% | [3]; at 11.0 µM 0% | [3]; at 33.0 µM 9% | [3]; at 100.0 µM 15% | [4]; [17] 30% | [4]; [18] 68% | [4]; at 50.0 µM 20.7% | [5]; at 1.2 µM -1% | [5]; at 3.7 µM -5% | [5]; at 11.0 µM -4% | [5]; at 33.0 µM 3% | [5]; at 100.0 µM 12%
